# FBW7 activator = human FBW7 E3 ligase activation, primary screen; AlphaScreen FBW7–phospho-cyclin E peptide binding, activator screen; 650,000 compounds, 0.13% hits; Q969H0; AID 1259310; normalized activity (activation), % at 26.1 µM; in the data active = normalized activity above about 1.9%;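 also: purified mutant Fbw7 with reduced substrate affinity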
# Target sequence (Q969H0 whole entry, looked up): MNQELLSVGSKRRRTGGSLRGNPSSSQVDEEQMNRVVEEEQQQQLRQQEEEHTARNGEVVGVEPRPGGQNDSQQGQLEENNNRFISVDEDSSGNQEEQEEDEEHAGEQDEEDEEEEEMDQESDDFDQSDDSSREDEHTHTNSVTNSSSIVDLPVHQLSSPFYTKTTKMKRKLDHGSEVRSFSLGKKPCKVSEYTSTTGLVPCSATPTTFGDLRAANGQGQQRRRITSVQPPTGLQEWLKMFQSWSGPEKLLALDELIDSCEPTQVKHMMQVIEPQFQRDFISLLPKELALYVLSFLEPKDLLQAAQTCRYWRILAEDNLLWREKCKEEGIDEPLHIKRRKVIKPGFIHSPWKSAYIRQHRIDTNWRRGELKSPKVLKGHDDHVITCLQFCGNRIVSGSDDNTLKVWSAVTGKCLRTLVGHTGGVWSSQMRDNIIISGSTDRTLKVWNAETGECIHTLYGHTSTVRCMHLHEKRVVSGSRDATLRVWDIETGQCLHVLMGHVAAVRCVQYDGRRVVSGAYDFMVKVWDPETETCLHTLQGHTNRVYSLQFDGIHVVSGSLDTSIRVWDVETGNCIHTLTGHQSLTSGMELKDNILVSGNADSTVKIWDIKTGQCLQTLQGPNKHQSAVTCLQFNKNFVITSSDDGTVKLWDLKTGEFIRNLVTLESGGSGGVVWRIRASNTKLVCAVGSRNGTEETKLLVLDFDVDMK
# TEAD-YAP block = TEAD-YAP interaction inhibition. HEK-TIYL cells, TEAD-Gal4/YAP UAS-luciferase luminescence. inhibition, % at 9.12 µM. AID 1259422. 640,000 compounds, 1.4% hits; in the data active = inhibition above about 32%
# MITF inh = human MITF inhibition, primary screen. O75030. AlphaScreen MITF homodimerization, bead proximity signal. inhibition, % at 2.6 µM. 650,000 compounds, 0.91% hits; in the data active = inhibition above about 50%
# GPR151 ag = activates the human receptor GPR151 | Q8TDV0 | PathHunter beta-arrestin GPR151 cells, luminescence | activation, % at 11.2 µM | 650,000 compounds, 1% hits | AID 1508602; in the data active = activation above about 4.9%
# MITF inh conf = human MITF inhibition, confirmation | AlphaScreen MITF homodimerization, biotin/His-MITF beads | inhibition, % at 2.6 µM | shares compounds with MITF inh | AID 1259372 | 4,700 compounds, 16% hits;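 active = inhibition above a cutoff derived from the DMSO control wells, cut at about 28% in these data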;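 also: inhibitors lower the bead chemiluminescence by keeping MITF from dimerizing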
# AS interf DR = optically interferes with AlphaScreen signal in dose response; shares compounds with MITF inh; AlphaScreen optical interference counterscreen, cell-free; IC50, µM; 480 compounds, 6% hits; AID 1259373; call rule not given here
# AlphaScreen intf2 = AlphaScreen optical interference, counter-screen; shares compounds with MITF inh; LysRS AlphaScreen counterscreen, signal interference, triplicate; inhibition, % at 2.6 µM; 4,700 compounds, 7.6% hits;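 active = inhibition above a cutoff derived from the DMSO control wells, cut at about 30% in these data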
# A number is an active result; – = inactive; · = no result shown. In the library only some 3.5% were active in any assay of this set; here they are far more common.
SMILES,FBW7 activator,TEAD-YAP block,MITF inh,GPR151 ag,MITF inh conf,AlphaScreen intf2,others
COCCC1CCCCN1C(=O)c1cc(COc2c(F)cccc2F)on1 (stereo unspecified),–,–,–,–,·,·,
CC(O)C(=O)N/N=C/C=C/c1ccc([N+](=O)[O-])o1 (stereo unspecified),–,–,55.1,–,70.6,–,AS interf DR=–
COc1ccc(C2CC(C(F)(F)F)n3nc(C(=O)Nc4ccccc4Cl)cc3N2)cc1OC (stereo unspecified),–,–,–,–,·,·,
O=C(c1ccc(N2CCCC2=O)cc1)N1CCN(S(=O)(=O)c2c(F)cccc2F)CC1,–,–,–,–,·,·,
Cc1nc2nc[nH]n2c(=O)c1NS(=O)(=O)c1ccc2c(c1)n(C)c(=O)n2C,–,–,64,–,–,–,
CC(=O)C1=C(O)C(=O)N(Cc2ccco2)C1c1ccc(Cl)cc1Cl (stereo unspecified),–,–,–,–,·,·,
CCn1c(COc2ccccc2)n[nH]c1=S,–,–,–,–,·,·,
COc1ccc(CN2CCN(Cc3cc(OC)c(OC)cc3OC)CC2)cc1,–,–,75.7,–,–,–,
CCN(CCO)C1CCN(c2nc(C)c3cc4c(cc3n2)CCC4)CC1,–,–,–,–,·,·,
CSc1ccc(S(=O)(=O)NCc2ccco2)cc1,–,–,–,–,·,·,
O=C1c2cccnc2C(=O)N1c1ccc(Br)cc1,–,–,58.1,–,–,–,
O=C(c1ccccc1[N+](=O)[O-])n1cnc2ccccc21,–,–,56,–,–,–,
COc1ccc(CN2CCN(Cc3c[nH]c4ccccc34)CC2)c(OC)c1,–,–,58,–,–,–,
CCC(C)NCCOCCOc1ccccc1 (stereo unspecified),–,–,–,–,·,·,
CCC(=O)Nc1c2c(nc3c1CCC3)CCCC2,–,–,–,–,·,·,
CCOc1ccc(OCCOCCN2CCN(C)CC2)cc1,–,–,72,–,–,–,
Cc1sc2ncnc(NCC(c3ccco3)N(C)C)c2c1C (stereo unspecified),–,–,61.7,–,–,–,
COCCNCCOc1cc(C)ccc1C(C)(C)C,–,–,51,–,–,–,
Cc1csc2ncc(C(=O)NCCCO)c(=O)n12,–,–,–,–,·,·,
CCCC(C)NC(=O)Cc1ccc(Br)cc1 (stereo unspecified),–,–,50.8,–,–,–,
CNC(=O)c1ccccc1Nc1cc(Nc2ccc(-c3cncnc3)cc2OC)ncc1C(F)(F)F,–,–,–,–,·,·,
COc1cc(C(C)=O)ccc1OCC(O)CNCC1(N2CCCCC2)CCCCC1 (stereo unspecified),–,–,–,–,·,·,
O=C(c1ccccc1F)N(Cc1ccccc1)c1ccccn1,–,–,71,–,–,–,
COCCN1C(=O)CC[C@@]23C1=NC(C(=O)OC)=C(C(=O)OC)[C@@H]2N(Cc1ccccc1)c1ccccc13,–,·,–,–,·,·,
COc1ccc([N+](=O)[O-])cc1NC(=O)c1ccc(F)cc1,–,–,57.4,–,–,–,
SMILES,FBW7 activator,TEAD-YAP block,MITF inh,GPR151 ag,MITF inh conf,AlphaScreen intf2,others
CCn1c(SCC(=O)Nc2nccs2)nnc1-c1ccccc1O,–,–,–,–,·,·,
CCOC(=O)CSc1nc(C2CC2)nc2sc(C)c(C)c12,–,–,–,–,·,·,
O=c1oc(-c2ccccc2Br)nc2ccc(Br)cc12,–,–,–,–,·,·,
CC1(C)Cc2ccccc2C(=NCCCC(=O)O)N1,–,–,–,–,·,·,
CCOC(=O)c1c(N)n(CCCN2CCOCC2)c2nc3ccccc3nc12,–,–,55,–,–,–,
Cc1cnc(NC(=O)c2ccc3c(c2)C(=O)N(C2CCCCC2)C3=O)s1,–,–,–,–,·,·,
CC(C)c1cc(CNC(=O)c2cc(COc3ccc4ncccc4c3)on2)on1,–,–,–,–,·,·,
CCOC(=O)c1c(C)oc2ccc(N(C(=O)c3ccncc3)S(=O)(=O)c3ccccc3)cc12,–,–,–,–,·,·,
O=C(CN1CCOCC1)NNc1nc(-c2ccccc2)c2cc(Cl)ccc2n1,–,–,–,–,·,·,
CC(C)CC(=O)N1CCN(C2CCC(C)CC2)CC1 (stereo unspecified),–,–,59,–,–,–,
COc1ccccc1-c1cc(C(=O)Nc2sc3c(c2C(N)=O)CCCC3)no1,–,–,–,–,·,·,
CSc1ccccc1NC(=O)c1cnn2c(C(F)(F)F)cc(-c3cccs3)nc12,–,–,75,–,–,–,
CC1CC(C)(C)N(C(=O)CN2CCN(C)CC2)c2ccccc21 (stereo unspecified),–,–,80.6,–,–,–,
CC(C)C/C=N/NC(=O)c1ccc2c(c1)NC(=O)C(C)(C)O2,–,–,59.6,–,–,–,
CC(C)c1ccc(OCCCCN2CCNCC2)cc1,–,–,62,–,–,–,
COc1ccc(CN2CCN(c3ccccc3)CC2)c(OC)c1OC,–,–,–,–,·,·,
Cc1c(C(=O)NCCCN2CCC(C)CC2)sc2ncn(CC(=O)N3CCCCC3C)c(=O)c12 (stereo unspecified),–,–,–,–,·,·,
S=C(NCc1ccco1)N1CCN(Cc2ccc3c(c2)OCO3)CC1,–,–,79.5,–,–,–,
O=C(CSc1ccc(-c2ccccn2)nn1)Nc1ccccc1F,–,–,52.0,–,56.1,88.5,
O=C(CCC1=NS(=O)(=O)c2ccccc2N1)Nc1ccc(Oc2ccccc2)cc1,–,–,–,–,·,·,
CCOc1ccc(OCCCCN2CCN(C)CC2)cc1,–,–,86,–,–,–,
CN(C)c1ccc(-c2cnc3ccc(NCCc4ccccn4)nn23)cc1,–,–,–,–,·,·,
Cc1cc2ccccc2c(=O)n1CC(=O)Nc1ccc(F)cc1F,–,–,–,–,·,·,
Cc1cc(Br)ccc1OCCOCCn1ccnc1,–,–,63,–,–,–,
CC(C)[C@H](NS(=O)(=O)c1ccc2c(c1)OCCO2)C(=O)NC1CCCCC1,–,–,–,–,·,·,
SMILES,FBW7 activator,TEAD-YAP block,MITF inh,GPR151 ag,MITF inh conf,AlphaScreen intf2,others
CN1CCN(C(CNC(=O)c2ccc(-c3ccccc3)cc2)c2ccsc2)CC1 (stereo unspecified),–,–,55,–,–,–,
O=C(NCC1CCCO1)C(=O)Nc1nccs1 (stereo unspecified),–,–,99,–,–,–,
COc1ccc(/C=C2\N=C(c3cc(Br)ccc3OC)OC2=O)cc1OC,–,–,–,–,·,·,
CN(C)C1(CNCC(=O)Nc2ccc(F)cc2)CCCCC1,–,–,80.2,–,–,–,
Cc1ccc(Sc2cc(Oc3ccccc3)c3c(c2)Oc2ccccc2NC3=O)cc1,–,–,–,–,·,·,
CCCC(=O)N1c2ccccc2NC2=C(C(=O)CCC2)C1c1ccc(Cl)cc1Cl (stereo unspecified),–,–,–,–,·,·,

# Bioassay records (PubChem)
